# In PubChem BioAssay (NCI):
# The panel holds about 83,000 compounds, 20% with a hit somewhere; the sample as a whole holds those more often.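 The test compound was applied at a single concentration to cells in 96-well plates for 48 hours, and percent growth was recorded.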 Unmarked numbers belong to inactive results. The source made the active and inactive calls. The calls were made as follows: active = growth percent below 10; inactive = the rest.
# How the values were obtained:
# Experiment in all cases: NCI-60 one-dose screen, 48 h (100 = growth as untreated, 0 = no growth, -100 = all killed)
# Details in all cases: 10 µM unless noted
# [1] = tested on: SR leukemia
# [2] = tested on: RPMI-8226 leukemia
# [3] = tested on: OVCAR-5 ovarian
# [4] = tested on: OVCAR-4 ovarian
# [5] = tested on: SK-OV-3 ovarian
# [6] = tested on: IGROV1 ovarian
# [7] = tested on: OVCAR-3 ovarian
# [8] = tested on: HS 578T breast
# [9] = tested on: NCI/ADR-RES ovarian
# [10] = tested on: OVCAR-8 ovarian
SMILES,growth [1],growth [2] [%],growth [3],growth [4] [%],growth [5] [%],growth [6] [%],growth [7],growth [8],growth [9],growth [10]
O=C(O)c1c[nH]c2ccccc2c1=O,99.9%,97.8,93.9%,93.4,92.3,99.2,107%,112%,104%,–
C=COC(=O)CCOCC(CC)CCCC (stereo not drawn),99.2%,–,103%,96.2,113,105,98%,105%,105%,114%
S=CN1CCCCC1,99.5%,110,–,102,115,109,102%,112%,106%,–
CC(CC(CCC(=O)O)(c1ccccc1)c1ccccc1)N(C)C (stereo not drawn),98.6%,–,98.4%,96.1,97.6,107,67.3%,106%,108%,94.4%
CC(C)c1ccccc1NC(=O)N1CCC(C(C)C)CC1,92.4%,–,117%,96.7,105,106,113%,102%,111%,105%
O=Cc1c(O)c2ccccc2[nH]c1=O,114%,–,98.5%,106,105,104,134%,106%,104%,95.1%
O=C(Nc1ccccc1)c1ccco1,100%,–,110%,100,103,105,114%,103%,107%,101%
NC(=O)c1cc2c3ccccc3ccn2c1-c1ccccc1,-22.3% (active),–,33.5%,43.2,12.7,20.2,-20.6% (active),70.3%,-12% (active),8.3% (active)
C=C(C)[C@@H]1CC[C@]2(CO)CC[C@]3(C)[C@H](CC[C@@H]4[C@@]5(C)CC[C@H](O)C(C)(C)[C@@H]5CC[C@]43C)[C@@H]12,42.6%,41.2,-21.9% (active),33.7,41.3,35.9,64.5%,–,-43.6% (active),–
COC1OC(C(COC(C)=O)OC(C)=O)C(OC(C)=O)C(OC(C)=O)C1OC(C)=O (stereo not drawn),87.3%,98.7,89.7%,107,110,104,118%,–,105%,–
Nc1ccc(F)c(Cl)c1F,101%,–,98.8%,112,113,116,111%,96.4%,105%,108%
C=CCC(OC(C)=O)c1ccc(OC)c(OC)c1 (stereo not drawn),35.3%,97.1,113%,118,126,96.6,111%,–,116%,–
Nc1cc(F)ccc1[N+](=O)[O-],114%,106,97.4%,106,114,98.4,115%,–,107%,–
O=C(c1ccccc1)c1ccc(-c2ccc(O)cc2)cc1,177%,–,108%,45.6,93.4,25.9,85.8%,104%,44.5%,82.8%
O=C(c1ccc(Cl)cc1)N1CCCCC1,96.9%,102,102%,113,105,105,112%,23.2%,102%,–
Nc1ccc(F)cc1F,107%,102,96.3%,123,–,105,116%,–,108%,–
CC(=O)NCNC(C)=O,85.3%,–,105%,110,113,113,120%,111%,111%,98%
O=S(=O)(O)c1cccnc1,100%,–,119%,114,103,132,111%,110%,128%,104%
Cc1ccc(C)c(CN(C)C)c1O,118%,121,102%,–,107,110,113%,105%,99.3%,–
CCN(CC)CCN1CNC(=S)NC1,96.4%,99.2,107%,109,–,113,109%,105%,106%,–
CC1(C)CCC(C)(C)NC(=S)N1,92.1%,–,102%,107,105,121,111%,109%,108%,106%
Nc1ccccc1SC1CC(=O)N(c2ccc(Cl)c(Cl)c2)C1=O (stereo not drawn),91.1%,–,104%,92.1,90.5,105,113%,117%,95.7%,79.4%
NCCCN1CCCC1=O,88.2%,–,110%,111,116,104,112%,109%,101%,97.5%
Cn1c(=O)c2nc3c(=O)n(C)c(=O)n(C)c3nc2n(C)c1=O,82.5%,–,91.1%,108,97,106,107%,-27.8% (active),97%,108%
CC(=O)/C(C)=N\OC(=O)Nc1ccccc1,106%,102,93.1%,97.7,90.3,103,104%,107%,101%,–
COc1ccc(C2CCCCC2=O)cc1 (stereo not drawn),103%,107,96.9%,103,–,118,121%,–,108%,–
